# Gli-Sufu block: Gli-Sufu pathway antagonists, primary screen, luciferase luminescence, Sufu-KO-LIGHT cells, uHTS; Sufu-KO-LIGHT fibroblasts, Gli luciferase reporter luminescence; inhibition, % at 5 µM; 340,000 tested, 0.74% active;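 active = inhibition above about 55%, limit read from the data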;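 also: 0% = DMSO-treated cells and 100% = wells with medium but no cells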
# Mdm2-MdmX inh: inhibitors of human Mdm2-MdmX association, primary screen, cell-based, luminescence, split luciferase, SaOS-2, uHTS; Protein Mdm4 (Homo sapiens) + E3 ubiquitin-protein ligase Mdm2 (Homo sapiens), …; SaOS-2 split-luciferase Mdm2/MdmX complementation; inhibition, % at 8 µM; 330,000 tested, 3% active;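 active = inhibition of at least 50% at 8 µM in the primary screen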
# CSC inhib: cancer stem cell viability inhibitors, primary screen, luminescence. 300,000 tested, 1.1% active. AID 2717, 2010. cancer stem cell-like cells viability. inhibition, % at 7.5 µM; in the data active = inhibition above about 75%; inconclusive = no clear call, values can overlap the other calls; tested in HMLE shEcad cells
# 697 NFkB inh: inhibitors of PMA/ionomycin-induced NF-kB reporter, 697 cells, primary screen, B-cell NF-kB inhibitor project, cell-based, luminescence, uHTS; 697 B-cell NF-kB luciferase reporter, 16 h; inhibition, % at 4 µM; 330,000 tested, 0.33% active; AID 435022, 2010; in the data active = inhibition above about 35%
# aSyn 5UTR inh: MLPCN primary screen, SNCA 5' untranslated region; AID 1813, 2009; alpha-synuclein 5'UTR reporter, inhibitor activity; inhibition, % (tested at 7.5 µM); 300,000 tested, 0.82% active; in the data active = inhibition above about 60%; inconclusive = no clear call, values can overlap the other calls;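 also: H4 neuroglioblastoma cells stably carrying SNCA 5'UTR luciferase fusion; 0% = DMSO wells and 100% = positive control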
# Jurkat NFkB inh: inhibitors of induced NF-kB luciferase reporter, primary screen, TCR NF-kB activation inhibitor project, cell-based, luminescence, uHTS | Jurkat, PMA/ionomycin-induced NF-kB luciferase reporter | inhibition, % at 4 µM | 330,000 tested, 0.53% active; in the data active = inhibition above about 50%
# Mdm2 MdmX conf: Mdm2-MdmX complex disruptors, retested hits, confirmation, luminescence, single concentration; shares compounds with Mdm2-MdmX inh; Mdm2-MdmX binding, luminescent assay; inhibition, % at 8 µM; 10,000 tested, 55% active; AID 489028, 2010; in the data active = inhibition above about 40%
# FLuc counter: full-length luciferase signal inhibition, confirmation, counter-screen for Mdm2/MdmX interaction inhibitor project, cell-based, single concentration, SaOS-2; shares compounds with Mdm2-MdmX inh; SaOS-2 full-length luciferase counterscreen, luminescence; inhibition, % at 8 µM; 6,200 tested, 77% active;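 active = mean inhibition at 8 µM reaching about 37%, which flags the compound as non-specific, limit read from the data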;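 also: p53-null SaOS-2 cells with luciferase driven by a doxycycline-inducible promoter; compound on cells about two nights before reading with doxycycline added after day one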
# An asterisk follows results filed as active; ? = inconclusive; nt = no result shown. Hits are enriched below; roughly 4.5% of the tested compounds scored in any of these assays.
SMILES,Gli-Sufu block,Mdm2-MdmX inh,CSC inhib,697 NFkB inh,aSyn 5UTR inh,Jurkat NFkB inh,Mdm2 MdmX conf,FLuc counter
Cc1ccc(C(=O)N(C)CC(=O)Nc2ccc(F)c(F)c2F)o1,nt,-1,9,-9,nt,3,nt,nt
CCCNC(=O)C(Cc1ccc(Cl)cc1)NC(=O)c1ccc(C#N)cc1 (stereo not drawn),0,33,-21,12,nt,-14,nt,nt
Cc1ccc(NCc2ccc(O)c3ncccc23)cc1C,-7,78*,-6,-42,-12,25,64*,48*
O=C1CC(c2ccco2)CC2=C1C1c3ccccc3C(=O)N1c1ccccc1N2 (stereo not drawn),-3,68*,28,-28,-114,-72,27,nt
Nc1nccc(-c2ccc(-n3cnc4ccccc43)cc2)n1,-34,70*,nt,-3,-63,14,56*,22
O=C(Nc1ccc(NC(=O)c2ccccc2Cl)nc1)c1ccco1,-7,-8,-6,-8,-102,-23,nt,nt
CN(C)c1ccnc(Nc2ccccc2)c1C#N,-2,-8,-6,15,-11,0,nt,nt
COc1ccc(S(=O)(=O)NCC2CCC(C(=O)N3CCC4(CC3)OCCO4)CC2)cc1 (stereo not drawn),2,nt,nt,nt,13,nt,nt,nt
Cc1onc(-c2c(Cl)cccc2Cl)c1C(=O)N/N=C(\N)COc1ccc(Cl)cc1,8,72*,101*,-22,89*,10,82*,40*
CCN(c1ccc(OC)cc1)S(=O)(=O)c1ccc(-c2cc(C)no2)s1,14,57*,-19,-8,-47,31,48*,59*
O=C(Nc1nc(-c2cccs2)cs1)c1ccco1,-39,-111,-12,-19,-85,-49,nt,nt
Cc1ccc(C(=O)NNC(=O)Cn2ccc(C(F)(F)F)n2)o1,-6,2,nt,19,2,8,nt,nt
C=CCOc1ccccc1C(=O)/C=C1/C(=O)Nc2ccccc21,-2,78*,51,-7,-25,31,-6,nt
CCn1c(=O)n(CC)c2cc(N3CCCC3)c(NC(=O)c3cc(Br)ccc3OC)cc21,28,75*,15,-9,9,-1,20,nt
CC(=O)OCC(=O)C1=CCC2C3CCC4=CC(=O)C=CC4(C)C3(F)C(OC(C)=O)CC12C (stereo not drawn),-17,78*,-9,-36,-14,6,49*,46*
O=C1c2ccccc2NC(c2ccc(-c3ccc(C(F)(F)F)cc3)o2)N1O (stereo not drawn),-4,67*,nt,-33,nt,-8,49*,42*
CCOc1cc(C2C(C#N)=C(N)OC(C)=C2C(C)=O)c(Br)c(Br)c1OC(C)C (stereo not drawn),-16,64*,41,-3,21,-11,47*,49*
N#Cc1ccccc1OCC(=O)N1CCN(S(=O)(=O)c2ccc(Cl)cc2)CC1,5,-14,-7,21,nt,12,nt,nt
Cc1ccc(CNC(=O)CCNS(=O)(=O)c2cccc3nsnc23)cc1,-4,30,-4,-7,8,4,nt,nt
Cc1cnn(-c2cc(N/N=C/c3ccccc3F)ncn2)c1,-39,64*,-7,-16,-61,-12,24,nt
Cc1ccc(S(=O)(=O)N(CC(O)CN2C(=O)NC(C)(C)C2=O)c2ccccc2)cc1 (stereo not drawn),4,17,-17,6,-14,0,nt,nt
O=C(COC(=O)C1(c2ccc(F)cc2)CCCC1)N1CCc2ccccc21,4,7,39,31,57,3,nt,nt
O=C(c1ccccc1)N1CCN(Cc2ccccc2)CC1,4,21,-6,-12,14,-2,nt,nt
Cc1ccc(C(C(=O)NCc2ccco2)N(C(=O)CNC(=O)c2cccs2)c2c(C)cc(C)cc2C)cc1 (stereo not drawn),1,87*,32,17,24,11,53*,43*
O=c1c2ccccc2oc2ccc(NCCCN3CCOCC3)cc12,-55,-136,-20,-102,-108,-114,nt,nt
SMILES,Gli-Sufu block,Mdm2-MdmX inh,CSC inhib,697 NFkB inh,aSyn 5UTR inh,Jurkat NFkB inh,Mdm2 MdmX conf,FLuc counter
Cc1ccc(C)c(S(=O)(=O)N2CCN(C(=O)Cc3sc(C)nc3-c3ccc(F)cc3)CC2)c1,-15,nt,nt,nt,nt,nt,nt,nt
COc1ccccc1NC(=O)CSCc1cc(=O)n2ccsc2n1,-15,-5,4,-7,4,2,nt,nt
Cc1cnn(-c2cc(N/N=C/c3cccc(F)c3)ncn2)c1,-6,75*,-14,10,-18,-14,26,nt
Cc1ccc(CN2CCSc3sccc3C2=O)cc1,-6,11,7,15,-40,8,nt,nt
CN1CCN(C(c2ccc(C(F)(F)F)cc2)c2ccc3cccnc3c2O)CC1 (stereo not drawn),19,74*,98*,-22,46,20,73*,28
CCOc1ccc(NCc2cc3c(C(C)(C)C)nn(-c4ccccc4)c3[nH]c2=O)cc1,6,96*,21,-15,17,-2,23,91*
CCOC(=O)Cc1csc(/N=C/c2c(O)n(-c3ccc(C)c(C)c3)c(=O)c3ccccc23)n1,14,73*,34,13,105*,21,16,nt
O=C(Nc1cccc(-c2cnc3ccccc3n2)c1)c1cccc(NC(=O)c2ccco2)c1,-21,68*,nt,-14,-95,30,65*,88*
CCCCn1c(N)c(N(CCOC)C(=O)CCCc2nc3ccccc3c(=O)[nH]2)c(=O)[nH]c1=O,17,5,9,13,13,-15,nt,nt
O=C(C1=C[C@@H](c2csc3ccccc23)C[C@@H](OCc2ccc(CO)cc2)O1)N1CCN(Cc2ccc3c(c2)OCO3)CC1,1,54*,62,-23,69*,13,46*,53*
CC1(c2ccccc2)CC(C)(C)n2c(O)c(C3=NC(=S)NC3=O)c3cccc1c32 (stereo not drawn),14,68*,20,-32,51,-9,25,nt
CCCc1cc(=O)n2[nH]c(SCc3ccc(Cl)cc3)nc2n1,37,-15,2,15,10,19,nt,nt
Cc1ccccc1-c1nc(CN2CCC(C(=O)NC3CCN(Cc4ccccc4)CC3)CC2)c(C)o1,7,99*,19,15,-23,21,58*,75*
COc1ccc(Cn2nnnc2C(CC(C)C)N2CCN(c3ccccc3)CC2)cc1 (stereo not drawn),10,24,9,7,28,3,nt,nt
O=[N+]([O-])c1cc(S(=O)(=O)NCCN2CCOCC2)ccc1Sc1nnnn1-c1ccccc1,15,66*,55,-17,-96,18,50*,20
O=C(CSCc1ccc(C(=O)O)cc1)Nc1ccccc1,-2,-7,-16,2,0,-23,nt,nt
Cc1nc2ncccn2c1-c1csc(Nc2ccc(S(N)(=O)=O)cc2)n1,4,36,-13,14,6,1,nt,nt

# Assay outcomes: PubChem BioAssay, several laboratories
